Assay results taken from PubChem BioAssay (Tox21).
Results filed as inconclusive are left out. Activity calls are given as the source filed them. Calls follow the shape of the dose curve; as a rule, active = well fitted curve in the direction sought with a large enough effect in the repeat runs; inconclusive = weak or mixed curves; inactive = no such curve, though single readings can be large; an effect the other way counts as inactive or inconclusive.

How the values were obtained:
[1] = qHTS RealTime-Glo MT Cell Viability Assay in HEK293 cells - 0 hour (AID 1224880); also: top concentration of the series differs between compounds; nearly all actives have a fitted effect of over 45% in size
Summary of the method: (§1)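 600 cells/well were plated with the nonlytic NanoLuc/prosubstrate reagent, pre-incubated 5 h, then given 23 nL of compound in DMSO. Incubation at 37 C for 40 h, with luminescence from viable-cell-reduced substrate read repeatedly from 0 h.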

[2] = A CellTox Green Cytotoxicity Assay to monitor cytotoxicity in HEK293 cells - 32 hour (AID 1224881); also: nearly all actives have a fitted effect of over 40% in size
Summary of the method: (§2)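 HEK293 cells, 600/well, were preincubated 5 hours and then exposed to compounds at 37 C for up to 40 hours. A cell-impermeant cyanine dye staining dead-cell DNA was read by fluorescence at 0, 8, 16, 24, 32 and 40 h time points.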

[3] = A CellTox Green Cytotoxicity Assay to monitor cytotoxicity in HepG2 cells - 0 hour (AID 1224882); also: nearly all actives have a fitted effect of over 35% in size
Summary of the method: (§3)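 HepG2 cells, 600/well, preincubated 5 h with CellTox Green dye, then exposed to Tox21 compounds in DMSO at 37 C for up to 40 h. Dead-cell DNA fluorescence read at the indicated time point.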

[4] = A CellTox Green Cytotoxicity Assay to monitor cytotoxicity in HepG2 cells - 32 hour (AID 1224883); also: nearly all actives have a fitted effect of over 50% in size
Summary of the method: as §3

[5] = A CellTox Green Cytotoxicity Assay to monitor cytotoxicity in HEK293 cells - 8 hour (AID 1224884); also: nearly all actives have a fitted effect of over 35% in size
Summary of the method: as §2

[6] = qHTS RealTime-Glo MT Cell Viability Assay in HepG2 cells - 16 hour (AID 1224885); also: nearly all actives have a fitted effect of over 50% in size
Summary of the method: (§4)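 HepG2 suspension premixed with RealTime-Glo reagents is plated at 600 cells per well and left 5 h at 37 C/5% CO2. Compounds in DMSO then go in, and bioluminescence reflecting viable cell number is recorded over 40 h.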

[7] = qHTS RealTime-Glo MT Cell Viability Assay in HEK293 cells - 24 hour (AID 1224886); also: nearly all actives have a fitted effect of over 50% in size; also: potency is read from the fitted curve at half-maximal effect; as to activity change, negative = cytotoxicity: top concentration of the series differs between compounds
Summary of the method: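 Reads taken at 0, 8, 16, 24, 32 and 40 h from the same wells. HEK293 cells (600/well) carried RealTime-Glo reagents from seeding, with compound added after a 5 h settle at 37 C.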

[8] = qHTS RealTime-Glo MT Cell Viability Assay in HEK293 cells - 8 hour (AID 1224887); also: nearly all actives have a fitted effect of over 50% in size; also: potency is read from the fitted curve at half-maximal effect; as to activity change, negative = cytotoxicity: top concentration of the series differs between compounds
Summary of the method: as §1

[9] = A CellTox Green Cytotoxicity Assay to monitor cytotoxicity in HEK293 cells - 16 hour (AID 1224888); also: nearly all actives have a fitted effect of over 35% in size
Summary of the method: as §2

[10] = qHTS RealTime-Glo MT Cell Viability Assay in HepG2 cells - 0 hour (AID 1224889); also: nearly all actives have a fitted effect of over 50% in size
Summary of the method: as §4
% is scaled to controls: 0 for no effect and ±100 for the full control effect.

Cc1ccc(N)cc1[N+](=O)[O-]
inactive: outcome [1] | Potency [2] | Potency [3] | Potency [4] | Potency [5] | outcome [6] | Potency [7] | Potency [8] | Potency [9] | Potency [10]

COC(C(=O)O)c1ccccc1 (stereo not drawn)
inactive: outcome [1] | Potency [2] | Potency [3] | Potency [4] | Potency [5] | outcome [6] | Potency [7] | Potency [8] | Potency [9] | Potency [10]

NCCN1CCNC1=O
inactive: outcome [1] | Potency [2] | Potency [3] | Potency [4] | Potency [5] | outcome [6] | Potency [7] | Potency [8] | Potency [9] | Potency [10]

NS(=O)(=O)c1cc2c(cc1C(F)(F)F)NC(Cc1ccccc1)NS2(=O)=O (stereo not drawn)
inactive: outcome [1] | Potency [2] | Potency [3] | Potency [4] | Potency [5] | outcome [6] | Potency [7] | Potency [8] | Potency [9] | Potency [10]

CO[Si](CCCNCCC[Si](OC)(OC)OC)(OC)OC
inactive: outcome [1] | Potency [2] | Potency [3] | Potency [4] | Potency [5] | outcome [6] | Potency [7] | Potency [8] | Potency [9] | Potency [10]

CCC(C(=O)NC(N)=O)c1ccccc1 (stereo not drawn)
inactive: outcome [1] | Potency [2] | Potency [3] | Potency [4] | Potency [5] | outcome [6] | Potency [7] | Potency [8] | Potency [9] | Potency [10]

NC(=S)Nc1cccc2ccccc12
inactive: activity change, negative = cytotoxicity [1] 29.3% [at 6.97 µM] | cytotoxicity increase [2] -1.04% [at 6.97 µM] | cytotoxicity [3] 5.93% [at 6.97 µM] | cytotoxicity increase [4] 0.974% [at 6.97 µM] | cytotoxicity increase [5] 15.1% [at 6.97 µM] | activity change, negative = cytotoxic [6] -0.289% [at 6.97 µM] | activity change, negative = cytotoxicity [7] 15.9% [at 6.97 µM] | activity change, negative = cytotoxicity [8] 11.2% [at 6.97 µM] | activity change [9] 0.057% [at 6.97 µM, hits give high values] | activity change, negative = cytotoxicity [10] 6.18% [at 6.97 µM]

O=C(O)/C=C/c1ccc(Cn2ccnc2)cc1
inactive: outcome [1] | Potency [2] | Potency [3] | Potency [4] | Potency [5] | outcome [6] | Potency [7] | Potency [8] | Potency [9] | Potency [10]

C=CCOCC(O)CS(=O)(=O)O (stereo not drawn)
inactive: outcome [1] | Potency [2] | Potency [3] | Potency [4] | Potency [5] | outcome [6] | Potency [7] | Potency [8] | Potency [9]

O=[N+]([O-])c1ccc(CCO)cc1
inactive: outcome [1] | Potency [2] | Potency [3] | Potency [4] | Potency [5] | outcome [6] | Potency [7] | Potency [8] | Potency [9] | Potency [10]

CCn1c(=O)c2c(nc(/C=C/c3ccc(OC)c(OC)c3)n2C)n(CC)c1=O
active: Potency [7] 1690 nM | Potency [8] 1510 nM
inactive: outcome [1] | Potency [2] | Potency [3] | Potency [4] | Potency [5] | outcome [6] | Potency [9]

Nc1cc(C(Cl)=C(Cl)Cl)c(S(N)(=O)=O)cc1S(N)(=O)=O
inactive: outcome [1] | Potency [2] | Potency [3] | Potency [4] | Potency [5] | outcome [6] | Potency [7] | Potency [8] | Potency [9] | Potency [10]

CNC(=O)c1c(I)c(NC(=O)CCCCC(=O)Nc2c(I)c(C(=O)O)c(I)c(C(=O)NC)c2I)c(I)c(C(=O)O)c1I
inactive: outcome [1] | Potency [2] | Potency [3] | Potency [4] | Potency [5] | outcome [6] | Potency [7] | Potency [8] | Potency [9] | Potency [10]

CC(O)CN(CCCN(C)C)CCCN(C)C (stereo not drawn)
inactive: outcome [1] | Potency [2] | Potency [3] | Potency [4] | Potency [5] | outcome [6] | Potency [7] | Potency [8] | Potency [9] | Potency [10]

CCCCCCCCCCCl
inactive: outcome [1] | Potency [2] | Potency [3] | Potency [4] | Potency [5] | outcome [6] | Potency [7] | Potency [8] | Potency [9] | Potency [10]

COc1nc(C)nc(N)n1
inactive: outcome [1] | Potency [2] | Potency [3] | Potency [4] | Potency [5] | outcome [6] | Potency [7] | Potency [8] | Potency [9] | Potency [10]

CCCCCOC(=O)Nc1nc(=O)n([C@@H]2O[C@H](C)[C@@H](O)[C@H]2O)cc1F
inactive: outcome [1] | Potency [2] | Potency [3] | Potency [4] | Potency [5] | outcome [6] | Potency [7] | Potency [8] | Potency [9] | Potency [10]

CCN1CCCC(OC(=O)C(c2ccccc2)c2ccccc2)C1 (stereo not drawn)
inactive: outcome [1] | Potency [2] | Potency [3] | Potency [4] | Potency [5] | outcome [6] | Potency [7] | Potency [8] | Potency [9] | Potency [10]

C=CCn1c(=O)n([C@@H]2O[C@H](CO)[C@@H](O)[C@H]2O)c2nc(N)[nH]c(=O)c21
inactive: outcome [1] | Potency [2] | Potency [3] | Potency [4] | Potency [5] | outcome [6] | Potency [7] | Potency [8] | Potency [9] | Potency [10]

CO
inactive: outcome [1] | Potency [2] | Potency [3] | Potency [4] | Potency [5] | outcome [6] | Potency [7] | Potency [8] | Potency [9] | Potency [10]

COc1cc(C(=O)N2CCOCC2)cc(OC)c1OC
inactive: outcome [1] | Potency [2] | Potency [3] | Potency [4] | Potency [5] | outcome [6] | Potency [7] | Potency [8] | Potency [9] | Potency [10]

CCCC(=O)O[C@]1(C(=O)CCl)[C@@H](C)C[C@H]2[C@@H]3CCC4=CC(=O)C=C[C@]4(C)[C@@]3(F)C(=O)C[C@@]21C
inactive: outcome [1] | Potency [2] | Potency [3] | Potency [4] | Potency [5] | outcome [6] | Potency [7] | Potency [8] | Potency [9] | Potency [10]

CCN1CCN(c2cc3c(cc2F)c(=O)c(C(=O)O)cn3C2CC2)CC1
inactive: outcome [1] | Potency [2] | Potency [3] | Potency [4] | Potency [5] | outcome [6] | Potency [7] | Potency [8] | Potency [9] | Potency [10]
